According to PubChem BioAssay (NCI):
The panel holds about 83,000 compounds, 20% with a hit somewhere; the sample as a whole holds those more often.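 Testing used 96-well plates and a 48-hour single-concentration exposure. Example: -40 means 40% of the starting cells died.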 Unmarked numbers belong to inactive results. Activity calls are given as the source filed them. Rule for the calls: active = growth percent below 10; inactive = the rest.

The compounds below were run on HL-60(TB) leukemia (assay: NCI-60 one-dose screen, 48 h (100 = growth as untreated, 0 = no growth, -100 = all killed)). Conditions: 10 µM unless noted.

Structure (SMILES) | growth
Cc1nc2cc(Nc3nc(N4CCCCC4)nc(N4CCOCC4)n3)ccc2n1Cc1ccccc1 | 75%
CC(C)CC1NC(C)(C)CO1 (stereo not drawn) | 133%
Fc1ccc(NC(c2ccc(F)cc2)C2CCN(CCCCc3ccccc3)CC2)cc1 (stereo not drawn) | 10.8%
O=[N+]([O-])c1ccc(Oc2cccc(C(F)(F)F)c2)c([N+](=O)[O-])c1 | 14.3%
C=CCN=C1NC(=O)/C(=C/c2cc(C(C)(C)C)c(O)c(C(C)(C)C)c2)S1 | 54.3%
CNCCCNc1ccnc2cc(Cl)ccc12 | -25% (active)
NC(=S)N/N=C/c1cn(-c2ccccc2)nc1-c1cc2ccccc2oc1=O | 20.4%
CCN1/C(=C/C=C/c2n(-c3ccccc3)c3ccc(-c4nc5ccccc5s4)cc3[n+]2CC)N(c2ccccc2)c2ccc(-c3nc4ccccc4s3)cc21 | 6.43% (active)
CC(=O)c1nn(-c2ccccc2)c(=Nc2ccccc2)cc1C | 106%
CCC(C)(c1cc(C(C)(C)C)c(O)c(C(C)(C)C)c1)c1cc(C(C)(C)C)c(O)c(C(C)(C)C)c1 | 99.3%
Cn1c(=O)c2[nH]c(C(O)C(O)C(O)C(O)CO)nc2n(C)c1=O (stereo not drawn) | 100%
CCOc1ccc2c(c1)c(C)cc(C)[n+]2CC | 61.5%
Clc1ccc(C2CC(c3cccc(Nc4ccncc4)c3)=NN2c2cc(Cl)cc(Cl)c2)cc1 (stereo not drawn) | 24.8%
CNc1nc(C)c(-c2nc(Nc3cccc(S(N)(=O)=O)c3)ncc2F)s1 | -47.9% (active)
COc1ccc(C2=C(c3cccc(OC)c3)C(=O)c3ccc(C)nc3C2=O)cc1 | 41.1%
O=C(NCCOCCOCCNc1cccc2c1C(=O)N(C1CCCNC1=O)C2=O)c1cc2c(o1)C(=O)c1ccccc1C2=O (stereo not drawn) | -1.81% (active)
COc1ccc2c(c1)sc1nc(-c3ccccc3)c(-c3cccnc3)n12 | 105%

Structure (SMILES) | growth
CN(C)c1ccc(Cc2cc(-c3ccccc3)nn(C/C(=N/O)c3ccccc3)c2=O)cc1 | 54.3%
O=C(COc1cccc(/C=C2\COc3ccccc3C2=O)c1)Nc1nccs1 | -58.4% (active)
c1ccc(-c2nc3ccccc3s2)cc1 | 99.5%
O=C1c2cccc3c(-c4ccc(-c5nc6c7ccccc7c7ccccc7c6[nH]5)cc4)ccc(c23)C(=O)N1CCN1CCNCC1 | 82.5%
CN[C@@H](CCCNC(N)=NC/C=C(/C)CCC=C(C)C)C(=O)N(C)[C@@H](CCCNC(N)=NCC=C(C)C)C(=O)N[C@H](C)[C@H](OS(=O)(=O)O)c1ccc(OS(=O)(=O)O)c(COS(=O)(=O)O)c1 | 83.5%
Cc1cc(-c2noc(C(F)(F)F)n2)ccc1N1CCN(c2cc(C(=O)N(C)C)no2)CC1 | 49.7%
CC/C=C1/C(=O)C=C[C@@H]1C/C=C\CCCC(=O)OC | 5.31% (active)
O=C1NCN(c2ccccc2)C12CCN(CCCC(c1ccc(F)cc1)c1ccc(F)cc1)CC2 | 32.6%
Cc1cccc2c(=O)c3c(sc12)c(N1CCNCC1)nc1ccccc13 | 52.9%
CC1(C)CCC[C@]23C(=O)O[C@](O)(C(=O)C4=C[C@@](C)(/C=C/CCCc5ccc6ccc7cccc8ccc5c6c78)CC[C@@]42O)[C@@H]13 | -18.3% (active)
O=C(Nc1ccc(Cl)cc1F)c1cc(F)ccc1O | -43.8% (active)
COC(=O)c1ccc2[nH]c(O)c(C(=Nc3ccc(N(C)C(=O)CN4CCN(C)CC4)cc3)c3ccc([N+](=O)[O-])cc3)c2c1 | 11.6%
COc1cc2c(c(OC)c1OC)-c1ccc(NNC(=S)N(Cc3cccc(C[N+](Cc4cccc(CNC56CC7CC(CC(C7)C5)C6)c4)(Cc4cccc(CNC56CC7CC(CC(C7)C5)C6)c4)Cc4cccc(CN(C(=S)NNc5ccc6c(cc5=O)[C@@H](NC(C)=O)CCc5cc(OC)c(OC)c(OC)c5-6)C56CC7CC(CC(C7)C5)C6)c4)c3)C34CC5CC(CC(C5)C3)C4)c(=O)cc1[C@@H](NC(C)=O)CC2 (stereo partly drawn) | -63.4% (active)
CN1CCN(c2ccc(NC(=O)c3cncnc3Nc3ccc(OCc4cccc(F)c4)c(Cl)c3)cc2)CC1 | 66.9%
COc1cc(-c2nn(-c3cccc(NC(=O)CCN4CCN(Cc5ccccc5)CC4)c3)cc2-c2ccncc2)ccc1Cl | -5.82% (active)
CCOCCNc1ccc(S(=O)(=O)c2ccc(N)cc2)cc1N | 107%
